# Experimental data reported in PubChem BioAssay AID1531 (NMMLSC, 2009).
# Out of some 290,000 compounds screened, about 3,300 (1.1%) were called active. The full list was thinned out, with actives kept by preference. Unmarked numbers belong to inactive results. No stated cut-off is given here; in the data, active means binding response below about 67% or above about 130%; inconclusive means no clear call, values can overlap the other calls; inactive means in between.
# Biological target: Mitogen-activated protein kinase kinase kinase 2 (Homo sapiens) (UniProt Q9Y2U5)
# Test: modulators of MEK5 binding to wildtype MEKK2, primary screen, biochemical, multiplex bead flow cytometry, Alexa488-MEK5 (AID 1531)
# Details: Alexa488-MEK5 binding to MEKK2 WT, at 10 µM, actives lie on both sides
row,Compound,binding response (% of control)
1,CCCOc1ccc(Cc2c(O)nc(N)[nH]c2=O)cc1C,105%
2,CCCCOc1ccc(C(=O)NN2CCN(C)CC2)cc1,99%
3,CC(=O)NCCc1ccc(S(=O)(=O)Nc2ccc(C)c(S(=O)(=O)N3CCOCC3)c2)cc1,103%
4,CS(=O)(=O)N(CC(=O)N1CCCCCC1)c1cccc(Cl)c1Cl,108%
5,O=C(NCC1CCCCC1)c1cc(S(=O)(=O)N2CCCCC2)ccc1N1CCOCC1,4% [inhibitor] (active)
6,CC(C)(C)NC(=O)c1ccc(Cn2cc(C(F)(F)F)ccc2=O)cc1,101%
7,Cc1ccc(-c2nc(CSCC(=O)NC3CCN(Cc4ccccc4)CC3)c(C)o2)cc1,107%
8,CC(=O)Nc1ccc(NC(=O)CS(=O)(=O)c2cn(CC(=O)N3CCCCC3)c3ccccc23)cc1,99%
9,COc1ccc2[nH]c3nc(SCC(=O)NC4CC4)nnc3c2c1,104%
10,CCN1C(=O)N[C@@H](CCc2ccccc2)C(C(=O)OC)=C1C,94%
11,S=C(Nc1cccnc1)Nc1ccccn1,99%
12,COc1ccc(C2CC(=O)Nc3cc(C)c(C)cc32)c(OC)c1OC (stereo not drawn),-2% [inhibitor] (active)
13,O=C(CN1CCN(c2ccccn2)CC1)N1CCc2ccccc21,3% (active)
14,Cc1cccc(N(C(=O)c2csnn2)C(C(=O)NCc2ccccc2)c2ccncc2)c1 (stereo not drawn),102%
15,CCN1/C(=C\c2ccc3ccccc3[n+]2CC)Sc2cc(C)ccc21,20% [inhibitor] (active)
16,CCOC(=O)c1c(-c2ccccc2)csc1NC(=S)NC(=O)c1ccccc1,13% [inhibitor] (active)
17,Oc1c(C=Nc2cccc3nsnc23)ccc2ccccc12,31% [inhibitor] (active)
18,COc1ccc(C#Cc2c(-c3ccc(OC)cc3)oc3ccc(-c4ccc5c(c4)OCO5)cc23)cc1,96%
19,COc1ccc(OCCCCN2CCC(C)CC2)cc1,106%
20,CC(NS(=O)(=O)c1ccc(Cl)cc1)C(=O)Nc1ccc2c(c1)OCCO2 (stereo not drawn),97%
21,COc1ccc(CCNC(=O)c2cc3sccc3n2C)cc1OC,104%
22,N=c1c2c(-c3ccccc3)c(-c3ccccc3)n(Cc3ccccc3)c2ncn1CCCO,155% (active)
23,Nc1nc(Nc2ccccc2)nc(NCCO)c1[N+](=O)[O-],98%
24,COc1ccccc1CC(=O)NCCc1c[nH]c2ccccc12,101%

row,Compound,binding response (% of control)
1,O=C(CN(Cc1ccccc1)C(=O)CCC(=O)Nc1ccccn1)NCCc1ccccc1,107%
2,Cc1cccc(OCC(O)CN2CCN(S(=O)(=O)c3ccc(C)cc3C)CC2)c1 (stereo not drawn),95%
3,O=C(Nc1nc2ccc([N+](=O)[O-])cc2s1)c1ccc(S(=O)(=O)N2CCCc3ccccc32)cc1,91%
4,FC(F)(F)c1cccc(Nc2ncnc3ccccc23)c1,103%
5,COc1ccc(OCC(=O)NNC(=O)c2cccc(C)c2)cc1,93%
6,Nc1ccn(C2CC(O)C(CO)O2)c(=O)n1 (stereo not drawn),105%
7,CCN(CC)CCC(c1ccc2c(c1)OCO2)c1c(OC)cc(OC)c2c(-c3ccccc3)cc(=O)oc12 (stereo not drawn),137% (active)
8,C(=N\N1CCN(c2ccccn2)CC1)/C1=C(N2CCOCC2)C(=C/c2ccccc2)/CC1,104%
9,CN(C)CCCn1c(SCc2ccc(Cl)cc2)nnc1-c1ccncc1,109%
10,Clc1ccc2nc(-c3ccccc3)nc(C(Cl)Cl)c2c1,90%
11,CN(CCc1ccccc1)c1ccc([N+](=O)[O-])cn1,102%
12,O=C1/C(=C\c2ccsc2)NC(=S)N1c1ccccc1,87%
13,Cc1c(CN2CCC(CO)(CCOc3ccccc3)CC2)[nH]c2ccc(Cl)cc12,227% (active)
14,CCOC(=O)c1ccc(NC(=O)c2c(NCc3ccccc3)[nH]c(=O)[nH]c2=O)cc1,102%
15,C=CCOc1ccccc1NC(=O)CN1C(=O)CNC1=O,106%
16,Cc1[nH]c2ccccc2c1/C=N\NC(=O)Cn1nnc(-c2ccccc2)n1,107%
17,CCCOc1ccc(C(=O)C(CCC(CNCC)C(=O)c2ccc(OCCC)cc2)CNCC)cc1 (stereo not drawn),188% (active)
18,COc1ccccc1NC(=O)c1ccc(N2CC3CC(C2)c2cccc(=O)n2C3)c(NC(=O)c2cccnc2)c1 (stereo not drawn),105%
19,Cc1cccc(-c2nc3ccc(C(=O)NCCN4CCN(C)CC4)cc3nc2-c2cccc(C)c2)c1,156% (active)
20,N#C[C@]1(S(=O)(=O)c2ccccc2)C[C@@H]2ON=C(c3cccc(Br)c3)[C@@H]2C1,91%
21,COCOc1cc(O)c(C(=O)/C=C/c2ccc(OCOC)c(OCOC)c2)c(OCOC)c1,111%
22,CCCC1=Nc2cc(C(=O)NCc3ccco3)ccc2Sc2ccccc21,98%
23,CC1CN(C(=O)CCC(=O)NCCCN2CCC(Cc3ccccc3)CC2)c2cc(Cl)ccc2O1 (stereo not drawn),163% (active)
24,C=C(C)COc1ccc(-c2ncncc2-c2ccc(OC)cc2)c(O)c1,100%
